# DRD3 antagonist: qHTS of D3 Dopamine Receptor Antagonist: qHTS; max response, negative = inhibition, %; hit rate 2.5% among 360,000; D3R cells, DiscoveRx beta-arrestin luminescence, antagonist mode; active compounds read low; in the data active = max response below about -50%; inconclusive = no clear call, values can overlap the other calls
# Target sequence (P35462 whole entry, looked up): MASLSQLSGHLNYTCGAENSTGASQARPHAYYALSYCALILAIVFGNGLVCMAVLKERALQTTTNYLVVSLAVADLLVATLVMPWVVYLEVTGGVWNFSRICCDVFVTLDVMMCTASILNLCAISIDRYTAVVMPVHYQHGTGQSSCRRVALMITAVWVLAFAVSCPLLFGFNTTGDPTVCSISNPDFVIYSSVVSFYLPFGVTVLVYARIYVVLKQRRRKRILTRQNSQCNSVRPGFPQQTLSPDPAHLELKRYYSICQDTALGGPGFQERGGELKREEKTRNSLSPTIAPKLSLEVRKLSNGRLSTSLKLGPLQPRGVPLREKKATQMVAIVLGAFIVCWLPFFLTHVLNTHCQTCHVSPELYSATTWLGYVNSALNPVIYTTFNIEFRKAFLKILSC
#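 Cells expressing the human receptor were seeded at 1500 cells/well, incubated overnight at 37 degrees C in 5% CO2, then exposed to library compounds with dopamine controls for 90 minutes at 37 degrees C before luminescent detection.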
# LDHA inh: qHTS assay for inhibitors of human lactate dehydrogenase. L-lactate dehydrogenase A chain (Homo sapiens), P00338. purified LDHA, NADH/diaphorase-resazurin fluorescence; active compounds read low. activity change, % (values are at about 110 or 230 µM). hit rate 0.15% among 480,000; in the data active = activity change below about -30%; inconclusive = mostly about -25% to -30%
#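 Remaining NADH was detected by diaphorase (0.133 mg/mL) converting 37 µM resazurin to fluorescent resorufin, read at 0 and 20 minutes. The preceding 5-minute room-temperature reaction used 2 nM LDHA, 0.2 mM sodium pyruvate and 0.06 mM NADH at pH 7.4.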
# PI4K2A block: qHTS for small molecular inhibitors of PI4K2A; Phosphatidylinositol 4-kinase type 2-alpha (Homo sapiens), Q9BTU6; purified PI4K2A, ADP-Glo luminescence, 1 h; active compounds read low; activity change, negative = inhibition, % at 76.9 µM; hit rate 0.13% among 420,000; AID 1346378, 2018; in the data active = activity change below about -50%; inconclusive = mostly about -30% to -49%
#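 ADP-Glo luminescence measured ADP generated by PI4K2A enzyme (4 ug/mL before mixing) with 1.2 mM PI substrate (pre-mix) and 300 microM ATP (pre-mix). Tris pH7.5 buffer with MgCl2, Triton X-100; 1 h reaction at ambient temperature.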
# RGS4 inhibitor: Inhibitors of Regulator of G Protein Signaling (RGS) 4: qHTS; Regulator of G-protein signaling 4 (Homo sapiens), P49798; Transcreener GDP fluorescence polarization, RGS4-accelerated GTP hydrolysis; Potency, µM (titrated, usually from 114 µM), hits mostly inhibitors; hit rate 0.039% among 390,000; AID 504845, 2011; active = well fitted inhibition curve with a large enough effect; inconclusive = small, poorly fitted or top-dose-only effect; inactive = no such curve, though single readings can be large or run the other way; also: nearly all actives have a fitted effect of over 75% in size
# Target sequence (P49798 whole entry, looked up): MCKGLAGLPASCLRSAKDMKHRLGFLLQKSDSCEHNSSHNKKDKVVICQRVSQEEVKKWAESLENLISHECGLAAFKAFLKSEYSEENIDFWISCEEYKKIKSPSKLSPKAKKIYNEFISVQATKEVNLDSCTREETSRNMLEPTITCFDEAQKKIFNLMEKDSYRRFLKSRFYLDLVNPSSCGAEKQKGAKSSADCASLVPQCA
#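 MLSMR compounds (23 nl, pin-transferred) preincubated 10 min at room temperature with a 500nM (2x) first reagent, then RGS4 at 900nM (2x) plus Transcreener GDP mix added; fluorescence polarization (620/688 nm) read before and after 90 min at 30 °C.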
# DRD3 agonist: qHTS of D3 Dopamine Receptor Agonist: qHTS; D(3) dopamine receptor (Homo sapiens), P35462; D3R DiscoveRx beta-arrestin cells, luminescence, 90 min; max activation, %; hit rate 0.58% among 410,000; in the data active = max activation above about 30%
#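 Cells at 1500/well, incubated overnight, then treated with pinned compounds (dopamine as control) for 90 min at 37 degrees C. DiscoveRx reagent added for 30 - 60 minutes at room temperature; luminescence read.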
# pAkt inh: HTS Assay for Inhibitors of Akt Phophorylation: Primary Screen; Neuro2A IGF-stimulated pAkt S473 HTRF, 20 min; active compounds read low; activity change, % for hits at 50 µM; hit rate 0.32% among 360,000; AID 651550, 2012; in the data active = activity change below about -80%; inconclusive = mostly about -51% to -80%
#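 Neuro2A cells (4,500/well, DMEM with 0.5% FBS) were treated with compound at a single 50 µM final concentration, stimulated with 6 nM IGF for 20 min at 37 °C, and lysed. Phospho-Akt Ser473 was read by HTRF as 665/615 ratio ×10^4.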
# Hits are given with their value; n = inactive; u = inconclusive; x = not tested or not shown; ! = a repeat was not active; [ ] = remark or other dose. Sampled rows, rich in hits. Any-hit rate of the full collection: about 2.8%.
SMILES,DRD3 antagonist,LDHA inh,PI4K2A block,RGS4 inhibitor,DRD3 agonist,pAkt inh
CCOc1cc(/C=C2/NC(=O)NC2=O)cc(Cl)c1O,x,n,x,x,x,x
O=c1cc(CN2CCN(Cc3ccc(F)cc3)C(CCO)C2)[nH]c2ccccc12 (centres undefined),-58.3,n,n,n,n,n
COc1ccc(-c2ccc(-c3nc4ccc(C)cn4c3NC3CCCCC3)cc2OC)cc1,n,n,n,n,55.4!,n
Cc1ccc(C)c(CN2CCN(c3nc4c(c(=O)[nH]c(=O)n4C)n3C/C=C/c3ccccc3)CC2)c1,x,n,x,x,x,x
Nc1nn(-c2ccccc2)nc1C(=O)OCc1ccccc1,-64.6,n,n,n,n,n
CCOc1ccc2nc(Nc3nc(CSc4nnnn4-c4ccccc4)cc(=O)[nH]3)nc(C)c2c1,n,n,n,n,n,n
O=[N+]([O-])c1ccc(Cl)c(/C=N/n2c(COc3ccccc3)n[nH]c2=S)c1,-58,n,n,u,n,n
CN(C)c1ccc(C(=C2C=CC(=[N+](C)C)C=C2)c2ccc(N(C)C)cc2)cc1,x,n,-59,x,n,x
Cc1oc2cc(OCC(=O)NCc3ccccc3)ccc2c(=O)c1Oc1ccccc1,x,n,x,x,x,x
CSCCCN1CCCC(CO)(Cc2ccc(F)cc2)C1 (centres undefined),n,n,n,n,n,n
CNC(=S)NNC(=O)c1cccn(Cc2cccc(Cl)c2)c1=O,n,n,n,n,n,n
CCOC(=O)NC(NC(=S)Nc1ccc(OCC)cc1)C(Cl)(Cl)Cl (centres undefined),n,n,n,n,n,n
CN(CCOc1ccc(Br)cc1)CC(O)c1ccccc1 (centres undefined),n,n,n,n,n,n
COc1cnc(-c2ccccn2)nc1Sc1ccccc1Cl,-68,n,n,n,n,n
Cc1ccc(-c2nnc(C(C)Sc3nnc4ccccn34)o2)cc1 (centres undefined),x,n,x,x,x,x
CC1=NN(c2ccccc2)C(=O)C1,n,n,u,n,n,n
CN1CC(c2ccccc2)C2(SC(=S)N(Cc3ccco3)C2=O)C12C(=O)Nc1ccccc12 (centres undefined),u,n,n,n,n,n
COc1cc(/C=c2\sc3n(c2=O)C(c2ccccc2)C(c2ccccc2)=NN=3)ccc1O (centres undefined),-76,n,n,n,n,n
COc1ccc(NS(=O)(=O)c2ccc(NC(=S)NC(=O)c3ccc(Br)cc3)cc2)nn1,-53.1,n,n,n,n,n
COc1cc(C(C)NCc2csc(C(C)C)n2)ccc1OCCO (centres undefined),x,n,x,x,x,x
CCOc1ccc(S(=O)(=O)N(CC(=O)N2CCc3ccccc32)Cc2ccco2)cc1,-66.2,n,n,n,n,n
NC(=O)C[n+]1cccc(C(=O)Nc2ccccc2)c1,-67,u,n,n,n,n
COc1ccc(CN(C)c2nn3c(=O)cc(C)nc3s2)cc1,x,n,x,x,x,x
Cc1ccc2c(c1)-c1c(cnn1CC(=O)O)CO2,n,n,n,n,n,n
CCN(CC)CCNC(=O)c1ccc(Sc2ccc(C)cc2)c(NC(C)=O)c1,-88,n,n,n,n,n
SMILES,DRD3 antagonist,LDHA inh,PI4K2A block,RGS4 inhibitor,DRD3 agonist,pAkt inh
c1ccc(-c2ccccc2OCCOCCN2CCCCC2)cc1,u,n,n,n,n,n
c1ccc(SCCOCCN2CCc3ccccc3C2)cc1,-78.2,n,n,n,n,n
CC1CC(=O)N(CCc2ccccc2)C(=O)C1,n,n,n,n,n,n
O=C1C=C(Nc2ccccc2O)c2ccccc2C1=O,n,n,u,u,n,n
O=C(NC1Cc2ccccc2C1)c1ccccc1F,x,n,x,x,x,x
Cc1c(C(=O)Nc2ccc(F)c(C(F)(F)F)c2)sc2nc(-c3ccc(F)cc3)cn12,x,n,x,x,x,x
O=S(=O)(Nc1ccc(-n2cccc2)cc1)c1ccc(Cl)cc1Cl,-53,n,n,n,n,n
COc1ccc(-c2nc(C)ncc2N=Nc2ccccc2)cc1,n,n,n,n,n,-114%
CCCN(CCC)CC(O)CN(c1cc([N+](=O)[O-])ccc1OC)S(=O)(=O)c1ccccc1 (centres undefined),-65.3,n,n,n,n,n
CC(Sc1nc(CN2CCOCC2)nc2ccccc12)C(=O)Nc1ccc(F)cc1F (centres undefined),x,-33.2,x,x,x,x
Cc1cccc(-c2nnc(-c3cccc(NC(=O)Cc4cccs4)c3)o2)c1,n,n,n,n,30.7,x
COC(=O)c1sccc1NC(=O)CSc1ccccc1NS(=O)(=O)c1ccccc1Cl,n,n,n,n,n,n
CC(C)n1cc(CN2CCC(C(=O)Nc3ccc(Oc4ccccc4F)cc3)CC2)cn1,-60.8,n,n,n,n,n
CCCCNCc1ccc(F)cc1,x,n,x,x,x,x
COc1ccc(S(=O)(=O)/N=C2\C=C(Nc3ccc(O)cc3)C(=O)c3ccccc32)cc1,-80,n,u,n,n,n
Cc1nc(/C=C/C(=O)N2CCN(c3cccc(C(F)(F)F)c3)CC2)cs1,x,n,x,x,x,x
O=C(O)[C@@H]1[C@H]2C[C@H]3c4[nH]c5ccccc5c4CCN3C[C@@H]2CC[C@@H]1O,-61.0,n,n,n,n,n
CCCCCCCCc1nc(=S)[nH][nH]1,-67.4,n,n,u,n,n
Cn1c(CCN2CCN(c3ccccn3)CC2)nc2cc(NS(=O)(=O)c3ccc(Cl)cc3)ccc21,-69.5,n,n,n,n,n
CCN(CC)S(=O)(=O)c1ccc(-c2nc(C#N)c(N3CCC(Cc4ccccc4)CC3)o2)cc1,x,n,x,x,x,x
COc1ccccc1NC(=O)NCCN1CCN(c2cccc(Cl)c2)CC1,-92,n,n,n,n,n
Cc1cc(=O)n2c(n1)NC(Nc1ccc(F)cc1)=NC2c1cccs1 (centres undefined),x,-37.4,x,x,x,x
Cc1ccccc1CN1CCN(CC2CC3C=CC2C3)CC1 (centres undefined),-65.8,u,n,n,n,n
CCn1ccnc1CNCc1ccc(OCC(O)CN(C)Cc2ccccc2)cc1 (centres undefined),-59.2,n,n,n,n,n
O=C(NNC(=O)C1CC(c2cccnc2)=NO1)Nc1ccccc1F (centres undefined),n,n,n,n,n,n
Cc1ccc(NC(=O)c2cc(C)nc3ccccc23)nc1,x,n,x,x,x,x
C=CCNc1nc(NCc2ccccc2)c(C#N)c2c1CN(C)CC2,-66,n,n,n,n,n
